Rows were chosen to be rich in hits. Some 2.5% of all compounds tested hit in one or more screens of this group.
Cruzain inh noDet: qHTS Assay for Promiscuous and Specific Inhibitors of Cruzain (without detergent) | Cruzipain (Trypanosoma cruzi), P25779 | purified cruzain, Z-FR-AMC fluorescence, no detergent | Potency, µM, without a hit: max response, negative = inhibition, most hits filed as inhibitors | 200,000 compounds, 2.3% hits | AID 1476, 2009;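 further: plate controls were enzyme without inhibitor for no effect and buffer without enzyme for full effect; nearly all actives have a fitted effect of over 40% in size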
Target sequence (P25779 123-467 limits assumed): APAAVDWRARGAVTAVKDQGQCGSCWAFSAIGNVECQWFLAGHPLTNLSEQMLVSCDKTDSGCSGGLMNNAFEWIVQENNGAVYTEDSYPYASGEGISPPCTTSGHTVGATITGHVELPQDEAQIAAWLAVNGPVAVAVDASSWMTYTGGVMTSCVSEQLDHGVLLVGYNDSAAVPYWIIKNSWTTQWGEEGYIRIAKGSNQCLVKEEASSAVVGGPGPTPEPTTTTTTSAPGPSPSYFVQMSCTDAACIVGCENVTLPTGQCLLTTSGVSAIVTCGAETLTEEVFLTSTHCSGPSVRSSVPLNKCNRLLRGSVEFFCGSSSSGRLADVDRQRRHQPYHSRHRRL
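Purified cruzain at 1.5 nM, pre-incubated 15 min with compound at room temperature in 100 mM sodium acetate pH 5.5, 5 mM DTT, 0.00005% Triton X-100. Reaction started with 2 uM Z-FR-AMC; AMC fluorescence increase over 60 s gives rate.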
Cruzain Triton: qHTS Assay for Promiscuous and Specific Inhibitors of Cruzain (with detergent). Potency, µM, without a hit: max response, negative = inhibition, usual class: inhibitors. purified cruzain, Z-FR-AMC fluorescence, 0.01% Triton. 200,000 compounds, 0.43% hits. Cruzipain (Trypanosoma cruzi), P25779;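 further: plate controls were neutral wells for no effect and buffer without enzyme for full effect; nearly all actives have a fitted effect of over 40% in size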
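Cruzain (1.5 nM) preincubated 15 min at RT with compound in 100 mM sodium acetate pH 5.5, 5 mM DTT, 0.01% Triton X-100. Reaction started with 2 uM Z-FR-AMC; AMC fluorescence (ex 360/em 450 nm) change over 60 s gave rate.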
* = called active by the depositor; ? = inconclusive. The call rests on the fitted dose curve; in most records, active means well fitted curve in the direction sought with a large enough effect; inconclusive means small, poorly fitted or top-dose-only effect, or another doubt; inactive means no such curve, though single readings can be large; an effect the other way counts as inactive or inconclusive. Potency means the concentration at half of the fitted maximal effect.

SMILES	Cruzain inh noDet	Cruzain Triton
COc1ccc(C2NCCc3c2[nH]c2ccccc32)cc1CSc1nc2ccccc2s1 (stereo unspecified)	25µM*	-10%
O=C(CC1S/C(=N/N=C/c2cccs2)NC1=O)Nc1ccc(Cl)cc1 (stereo unspecified)	-27%	-2%
COc1ccc(C(=O)N2c3ccccc3C=CC2C#N)cc1 (stereo unspecified)	-1%	-14%
CC1Cn2c(C(=O)NCCc3ccc(Cl)cc3)cc3cccc(c32)S1 (stereo unspecified)	-24%	-10%
Cc1nc(C(=O)Nc2ccc(Cl)cc2Cl)nn1-c1cc(OC(C)C)c(Cl)cc1Cl	25µM*	-1%
COc1ccc(OC)c(Nc2nc(-c3sc(NC(=O)C(C)(C)C)nc3C)cs2)c1	-2%	-1%
CC(C)c1ccc(/C=C/C(=O)Nc2nncs2)cc1	?	-5%
CC1CCC(NC(=O)c2ccc3c(c2)N(Cc2ccccc2F)C(=O)c2ccccc2S3)CC1 (stereo unspecified)	?	-2%
COc1cc(/C=N/O)cc(Cl)c1OC	-2%	-3%
CCOC(=O)c1ccccc1NC(=O)c1cc(S(=O)(=O)N2CCOCC2)ccc1F	?	-4%
CCCCNC(=O)c1cc2c(=O)n3cccc(C)c3nc2n(Cc2ccncc2)c1=N	?	22µM*
O=S(=O)(NCc1cccc(Br)c1)c1ccc(-c2cc(C(F)(F)F)on2)s1	?	1%
O=C(NC(=S)Nc1nc2ccccc2s1)c1cccs1	-26%	-9%
COc1ccc2cc3cc(C(=O)NCCN4CCN(Cc5ccccc5)CC4)oc3nc2c1	-30%	?
CCC(CC)c1nnc(NC(=O)c2ccc(N3CCCCC3)c([N+](=O)[O-])c2)s1	0%	-5%
CCOc1ccc(CNC(=O)C2CCN(c3nnc(-n4c(C)ccc4C)s3)CC2)cc1	2%	-5%
CC1=CC(C)(C)n2c(O)c(C3=NC(=S)NC3=O)c3cc(OC(=O)c4cccc5ccccc45)cc1c32	3.2µM*	1%
N#Cc1cc(-c2ccccc2)nc(Oc2ccccc2)n1	-25%	16µM*
CC(C)(C)OC(=O)N1CCC(c2nnc(SCc3cccc(Cl)c3)o2)CC1	?	-7%
COC(=O)c1c(NC(=O)CSc2ncnc3c2cnn3-c2ccccc2Cl)sc2c1CCCC2	3.2µM*	-6%
CCN1/C(=C2\OC(=S)N(C)C2=O)Sc2ccccc21	-8%	5%
O=C(NCc1ccc2c(c1)CCN2C(=O)c1ccc(F)cc1)c1ccco1	12%	1%
COc1cccc([C@@H]2Nc3ccc(C(=O)O)cc3[C@@H]3C=CC[C@@H]32)c1OC	-21%	-5%
O=C(Nc1ccc(Cl)c(Cl)c1)Nc1nc(-c2ccccc2)cs1	10µM*	-2%
Cc1ccc(-n2c(C)cc(/C=N/Nc3ccc([N+](=O)[O-])cn3)c2C)cc1	7.9µM*	-6%
SMILES	Cruzain inh noDet	Cruzain Triton
CSc1cccc(NC(=O)C2CCN(S(C)(=O)=O)CC2)c1	1%	10%
O=C(CSc1ccccc1)Nc1ccc(-c2nc3ccccc3[nH]2)cc1	?	-16%
Cc1ccc(Cl)c(OCC(=O)Nc2ccc3c(c2)OCCO3)c1	-6%	-1%
CCCc1nn2c(=O)cc(COc3ccc(/C=C(\C#N)C(=O)Nc4ccc(F)cc4)cc3)nc2s1	-6%	0%
O=C(CCn1cccn1)Nc1ccc(Br)cc1F	-5%	-2%
O=C1CC(N2C(=O)/C(=C/C=C/c3ccccc3)SC2=S)C(=O)N1c1ccccc1 (stereo unspecified)	16µM*	-6%
Cc1ccc(CSc2sc(C(=O)c3ccccc3)c(N)c2C#N)cc1	20µM*	-1%
CNc1nc(N/N=C/c2ccc([N+](=O)[O-])cc2)nc(Nc2ccccc2)n1	0%	-11%
Cc1cccc(C)c1Nc1nnc(SCc2nc3ccccc3s2)s1	32µM*	-8%
CC(C)(C)c1cc[n+](/C(C(=S)NC2CC2)=C(/[O-])c2ccc(Cl)s2)cc1	-5%	-10%
COC(=O)C1=CN(C)C=C(C(=O)OC)C1c1ccc(O)c(OC)c1	-2%	1%
COc1ccc(S(=O)(=O)Nc2ccc3c(c2)OCO3)cc1	2%	2%
COc1ccc(-c2csc(N3C(=O)CNC3=S)n2)cc1	?	-2%
CC(/C=N\N1CCN(c2ccc(Cl)cc2)CC1)=C\c1ccccc1	7.9µM*	-6%
N=C(N)n1cc(/C=N\N=C(N)N)cn1	-6%	10%
